Experimental findings from PubChem BioAssay AID778 (Sanford-Burnham Center for Chemical Genomics, 2007) are described below.

The campaign covered roughly 96,000 compounds. About 20,000 (21%) were called active.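 The calls were made as follows: active = CYP2C19 inhibition above a set limit at 5 µM in the primary screen (cut at about 50% in these data); inactive = the rest.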 A selection follows.

Cytochrome P450 2C19 (Homo sapiens), sequence (P33261 whole entry, looked up): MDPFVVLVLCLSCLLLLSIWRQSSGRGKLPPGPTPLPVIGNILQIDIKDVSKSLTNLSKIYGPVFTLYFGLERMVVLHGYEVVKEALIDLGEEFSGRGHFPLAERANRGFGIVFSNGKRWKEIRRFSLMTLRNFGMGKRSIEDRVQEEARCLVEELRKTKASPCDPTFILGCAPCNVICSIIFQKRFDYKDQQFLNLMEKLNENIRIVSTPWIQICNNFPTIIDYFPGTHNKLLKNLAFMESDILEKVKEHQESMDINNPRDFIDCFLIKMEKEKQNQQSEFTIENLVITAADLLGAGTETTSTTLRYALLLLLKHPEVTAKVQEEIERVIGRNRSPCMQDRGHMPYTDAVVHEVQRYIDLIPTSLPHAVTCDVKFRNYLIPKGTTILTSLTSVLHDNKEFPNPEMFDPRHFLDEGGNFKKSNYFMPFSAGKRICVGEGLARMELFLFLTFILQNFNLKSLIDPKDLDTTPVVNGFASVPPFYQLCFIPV

This assay concerns the target Cytochrome P450 2C19 (Homo sapiens) (UniProt P33261). The assay is described as follows: blockers of cytochrome P450 2C19 activity – biochemical, luminescence, ADME assay, primary screen (AID 778).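 Also: plate controls were negative control wells for no effect and 2.5 mM tranylcypromine positive control for full effect.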 To be noted: CYP2C19 Supersomes, luciferin-H EGE luminescence, 30 min; at 5 µM; active compounds read high.
A word on the inhibition: it is the change of the read-out against control, counted positive when it falls. As to `OCCNc1nc2ccccc2n1-c1ncnc2sc3c(c12)CCC3`, the inhibition was -6% (inactive). Next, `CC(C)Oc1ccc(C(=O)NC(C)(C)CO)cc1`: 3.7% (inactive); `COc1ccccc1C(=O)NN1C(=O)C2C3C=CC(O3)C2C1=O` (centres undefined): -6.1% (inactive); `COC(=O)c1ccc(Sc2ccc(F)cc2)c(N)c1`: 94.3% (active).

Consider `Cc1ccc(C)c(NC(=O)C2CCCN2C(=O)OC(C)(C)C)c1` (centres undefined), for which the inhibition was 11.7% (inactive).

In the case of `CN(Cc1ccccc1)c1nc2c(c(=O)[nH]c(=O)n2C)n1CCSc1nc2ccccc2[nH]1`, the inhibition was 38.5% (inactive).

Regarding `O=C(Nc1cccc(-c2nnc(-c3ccccc3)o2)c1)C1CCCO1` (centres undefined), the inhibition was 71.9% (active). Consider `CCN(CC)S(=O)(=O)c1ccc2nc(CSc3nnnn3-c3ccc(O)cc3)[nH]c2c1`, for which the inhibition was 66.1% (active). For the compound `Cc1nnc(SCCCn2c(N3CCCCC3)nc3c2c(=O)[nH]c(=O)n3C)s1`, the inhibition is 22.6% (inactive). Next, `CCOC(=O)C1CCN(C(=O)Cc2c(C(=O)O)[nH]c3ccccc23)CC1`: 2.6% (inactive). On to `CCOc1ccc(OCc2ccc(C(=O)Nc3cccc(C)n3)o2)cc1`, for which the inhibition was 35.8% (inactive). As for `O=C(O)COc1nsnc1N1CCOCC1`, the inhibition is -5.8% (inactive). Regarding `Cc1cc(C)nc(N(C#N)CC(=O)Nc2ccccc2)n1`, the inhibition is -2.6% (inactive).

Regarding `Cc1ccc(-n2nc(-c3ccco3)cc2C(=O)NCc2cccnc2)cc1`, the inhibition was 16.2% (inactive). Next, `Cc1cc(NC(=O)COn2nnc3ccccc32)no1`: 28.7% (inactive). For the compound `COc1ccc(S(=O)(=O)Nc2ccc(F)cc2)c(C)c1C`, the inhibition was 94.9% (active).

Regarding `CCC(Oc1ccccc1)C(=O)NCc1cccnc1` (centres undefined), the inhibition is 67.7% (active). Next, `O=C1NC2(CCCCC2)N=C1c1ccccc1`: 25% (inactive); `O=C(CNC(=O)Cc1ccccc1)NCC(=O)OCC(=O)c1ccccc1Cl`: 1.6% (inactive).

As to `CCN(CC)S(=O)(=O)c1cccc(C(=O)NCC(=O)OCC(=O)NCc2ccccc2)c1`, the inhibition was 29.7% (inactive). As for `CCC(C)n1[nH]c(=O)cc1N` (centres undefined), the figure is 6.5% (inactive).

Consider `Cc1ccc(C)c(N2CCN(C(=O)CCCCn3c(=O)[nH]c4ccccc4c3=O)CC2)c1`, for which the inhibition is 46.3% (inactive).

For the compound `Cc1cc(=O)oc(C)c1C(=O)N1CCCCC1`, the inhibition was 20.5% (inactive). Next, `CCNC(=S)NNC(=O)Cc1ccccc1`: 18.2% (inactive); `O=C(Nc1ccc2c(c1)OCCO2)C(c1ccc(F)cc1)N1CCCCC1` (centres undefined): 56.5% (active); `CCOc1ccccc1Nc1nnc(SCc2ccc(C(=O)OC)o2)s1`: 43% (inactive). As for `CC(C)CNC(=O)COC(=O)/C=C/c1ccccc1[N+](=O)[O-]`, the figure is 2.4% (inactive).

As to `OC(COc1ccc2c(c1)CCC2)CN1CCN(c2cccc(Cl)c2)CC1` (centres undefined), the inhibition was 59.3% (active). As to `COC(=O)c1ccc(C2C(Oc3ccccc3C)C(=O)N2CCc2ccc(OC)c(OC)c2)cc1` (centres undefined), the inhibition was 65.2% (active). With `CCCOC(=O)CC1C(=O)NCCN1Cc1ccc(F)cc1` (centres undefined), the inhibition is 19.1% (inactive). Turning to `CCC(=O)c1ccc(OCC(O)CN2CCN(c3cccc(C(F)(F)F)c3)CC2)cc1` (centres undefined), the inhibition is 25.5% (inactive). For the compound `CC(=O)N1CCN(C(=O)Nc2cccc(C(F)(F)F)c2)CC1`, the inhibition was 8.1% (inactive). Consider `O=C(Nc1cc(C(F)(F)F)ccc1Cl)c1cc2nc3c(c(C(F)(F)F)n2n1)CCCC3`, for which the inhibition is 7.6% (inactive). Take `O=C(CN(CC1CCCO1)C(=O)CNS(=O)(=O)c1ccccc1)NCc1ccccc1` (centres undefined): the inhibition was 4.5% (inactive).
